From paper PMC5540273 (PLoS ONE, 2017)

Key:
Details in all cases: concentration: 1 μM, replicates: in singlicate; n = 1
[1] = tested on: T1, RSK1(Kin.Dom.2-C-terminal)
T1 construct: gene RPS6KA1

[2] = tested on: T2, RSK2(Kin.Dom.1-N-terminal)
T2 construct: gene RPS6KA3

[3] = tested on: T3, RSK2(Kin.Dom.2-C-terminal)
T3 construct: gene RPS6KA3

[4] = tested on: T4, RSK3(Kin.Dom.1-N-terminal)
T4 construct: gene RPS6KA2

[5] = tested on: T5, RSK3(Kin.Dom.2-C-terminal)
T5 construct: gene RPS6KA2

[6] = tested on: T6, RSK4(Kin.Dom.1-N-terminal)
T6 construct: gene RPS6KA6

[7] = tested on: T7, RSK4(Kin.Dom.2-C-terminal)
T7 construct: gene RPS6KA6

[8] = tested on: S6K1
[9] = tested on: SBK1
[10] = tested on: SGK2
[11] = tested on: SGK3
[12] = tested on: SGK
[13] = tested on: SIK2
[14] = tested on: SIK
[15] = tested on: SLK
[16] = tested on: T8, SNARK
T8 construct: gene NUAK2

[17] = tested on: SNRK
[18] = tested on: SRC
[19] = tested on: SRMS
[20] = tested on: SRPK1
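Note: KINOMEscan kinase panel screen.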

SMILES | %Inh [1] [%] | %Inh [2] [%] | %Inh [3] [%] | %Inh [4] [%] | %Inh [5] [%] | %Inh [6] [%] | %Inh [7] [%] | %Inh [8] [%] | %Inh [9] [%] | %Inh [10] [%] | %Inh [11] [%] | %Inh [12] [%] | %Inh [13] [%] | %Inh [14] [%] | %Inh [15] [%] | %Inh [16] [%] | %Inh [17] [%] | %Inh [18] [%] | %Inh [19] [%] | %Inh [20] [%]
COc1ccc2cc(-c3nc(-c4ccccc4C(C)C)[nH]c3-c3ccncc3)ccc2c1 [SB-660566] | 0 | 3 | 18 | 19 | 0 | 25 | 11 | 8 | 2 | 0 | 0 | 0 | 0 | 0 | 78 | 0 | 0 | 0 | 0 | 7
CNc1nc(-c2ccc3c(N)n[nH]c3c2)cc(N2C[C@@H](C(=O)Nc3ccccc3)CC[C@H]2C)n1 [GSK2298859] | 0 | 0 | 0 | 7 | 3 | 0 | 23 | 0 | 4 | 0 | 1 | 0 | 0 | 4 | 19 | 8 | 0 | 2 | 0 | 33
COc1cc2ncnc(Nc3cccc(Br)c3)c2cc1OC.Cl [GI230329] | 11 | 11 | 5 | 0 | 0 | 0 | 15 | 0 | 16 | 2 | 0 | 22 | 0 | 0 | 65 | 3 | 23 | 20 | 21 | 34
Cc1ccc(NC(=O)Nc2ccccc2F)cc1-c1ccc(C(=O)Nc2ccncc2)cc1 [GSK1398477] | 0 | 9 | 6 | 20 | 0 | 0 | 14 | 13 | 28 | 0 | 0 | 0 | 22 | 15 | 34 | 0 | 0 | 27 | 0 | 52
Cc1c(Cn2c3ccccc3n3c(=O)cc(N4CCOCC4)nc23)cccc1C(F)(F)F [GSK2306394] | 0 | 4 | 30 | 5 | 1 | 0 | 11 | 0 | 9 | 0 | 0 | 15 | 0 | 0 | 5 | 0 | 0 | 1 | 0 | 41
O=c1cc(N2CCOCC2)nc2n(Cc3ccccc3F)ccn12 [GSK2297428] | 0 | 0 | 0 | 3 | 0 | 0 | 0 | 0 | 0 | 0 | 4 | 0 | 0 | 0 | 28 | 0 | 0 | 0 | 0 | 0
Cc1ccccc1-c1cc(-c2c[nH]nc2-c2ccccn2)ccn1 [GW680061] | 14 | 10 | 15 | 2 | 0 | 0 | 22 | 2 | 0 | 0 | 0 | 0 | 0 | 0 | 0 | 1 | 0 | 0 | 0 | 0
Cn1cnc2c(N)ncnc21 [SKF-97623] | 100 | 0 | 0 | 0 | 8 | 0 | 2 | 0 | 0 | 0 | 0 | 0 | 27 | 0 | 0 | 0 | 0 | 0 | 0 | 0
Cc1ccc(NC(=O)c2ccc(Cl)cc2)cc1-c1ccc(C(=O)Nc2ccncc2)cc1 [GSK1398467] | 0 | 4 | 2 | 8 | 22 | 0 | 10 | 7 | 0 | 0 | 0 | 0 | 0 | 0 | 19 | 0 | 0 | 0 | 0 | 13
COc1ccc(Nc2nccc(N3CCC(NC(=O)c4cc5ccccc5s4)C3)n2)cc1 (centres unmarked) [GSK1379738] | 4 | 10 | 4 | 1 | 0 | 0 | 0 | 0 | 2 | 0 | 7 | 0 | 0 | 0 | 4 | 6 | 0 | 0 | 0 | 17
CC(=O)c1c(C)c2cnc(Nc3ccn(C)n3)nc2n(C2CCCC2)c1=O | 4 | 0 | 0 | 0 | 0 | 0 | 0 | 0 | 0 | 0 | 26 | 0 | 0 | 0 | 34 | 6 | 0 | 0 | 0 | 0
CS(=O)(=O)CCNCc1nc(-c2ccc3ncnc(Nc4ccc5c(cnn5Cc5ccccc5)c4)c3c2)cs1.Cl.Cl [GW569716] | 0 | 0 | 0 | 0 | 4 | 0 | 5 | 5 | 0 | 7 | 0 | 3 | 0 | 0 | 0 | 0 | 0 | 0 | 0 | 14
O=C(Nc1n[nH]c2cc(-c3ccsc3)ccc12)C1CC1 [SB-732932] | 19 | 27 | 0 | 71 | 16 | 29 | 24 | 13 | 44 | 4 | 26 | 6 | 0 | 4 | 0 | 29 | 15 | 0 | 13 | 45
CC(C)c1cc(-c2ccc3c(N)n[nH]c3c2)nc(N)n1 [GSK2250882] | 0 | 18 | 0 | 0 | 5 | 0 | 17 | 0 | 16 | 0 | 4 | 0 | 0 | 0 | 14 | 0 | 0 | 0 | 8 | 60
CNC(=O)c1ccc(C)c(-n2c(C)cc(OCc3ccc(F)cc3F)c(Br)c2=O)c1 | 0 | 0 | 0 | 10 | 0 | 0 | 0 | 0 | 0 | 0 | 0 | 0 | 0 | 0 | 0 | 0 | 0 | 0 | 0 | 14
O=C(Nc1n[nH]c2nc(-c3cccs3)c(Br)cc12)C1CC1 [SB-735297] | 0 | 22 | 0 | 0 | 0 | 98.9 | 20 | 22 | 11 | 27 | 15 | 26 | 0 | 0 | 7 | 10 | 0 | 0 | 5 | 22

SMILES | %Inh [1] [%] | %Inh [2] [%] | %Inh [3] [%] | %Inh [4] [%] | %Inh [5] [%] | %Inh [6] [%] | %Inh [7] [%] | %Inh [8] [%] | %Inh [9] [%] | %Inh [10] [%] | %Inh [11] [%] | %Inh [12] [%] | %Inh [13] [%] | %Inh [14] [%] | %Inh [15] [%] | %Inh [16] [%] | %Inh [17] [%] | %Inh [18] [%] | %Inh [19] [%] | %Inh [20] [%]
COc1ccc(CSc2nnc(-c3ccc4nccn4c3)o2)cc1C(F)(F)F | 44 | 12 | 10 | 8 | 6 | 30 | 0 | 0 | 0 | 4 | 61 | 8 | 29 | 13 | 14 | 77 | 5 | 7 | 3 | 20
COC(=O)C(Cc1ccccc1)NC(=O)NC1CCN(c2ccnc(Nc3ccc(F)cc3)n2)C1 (centres unmarked) [GSK1379714] | 0 | 0 | 19 | 5 | 10 | 1 | 9 | 2 | 13 | 0 | 0 | 2 | 0 | 0 | 22 | 0 | 0 | 1 | 5 | 15
CS(=O)(=O)Cc1ccc(Nc2nccc(-c3c(-c4cccc(NC(=O)C5CCCCC5)c4)nn4ncccc34)n2)cc1 [GSK350559] | 33 | 13 | 11 | 12 | 0 | 17 | 9 | 24 | 34 | 40 | 0 | 46 | 0 | 0 | 53 | 7 | 16 | 30 | 3 | 29
c1ccc(-c2ccnc3[nH]ccc23)cc1 [SB-693578] | 0 | 30 | 27 | 0 | 0 | 29 | 17 | 26 | 17 | 4 | 10 | 18 | 25 | 0 | 6 | 48 | 0 | 0 | 0 | 0
Cc1cccc2c(-c3ccncn3)c(-c3ccc(F)cc3)nn12 [GW515532] | 50 | 9 | 8 | 6 | 19 | 0 | 87 | 1 | 9 | 14 | 2 | 12 | 39 | 0 | 13 | 0 | 0 | 0 | 0 | 33
CN1c2ccc(-c3ccc(C(N)=O)cc3)cc2-c2[nH]ncc2S1(=O)=O | 47 | 17 | 35 | 0 | 41 | 0 | 38 | 0 | 0 | 8 | 0 | 0 | 10 | 8 | 2 | 0 | 0 | 7 | 4 | 0
Cc1ccc(NC(=O)Nc2ccccc2)cc1-c1ccc(C(=O)Nc2ccncc2)cc1 [GSK1398471] | 10 | 0 | 1 | 3 | 7 | 0 | 6 | 0 | 5 | 0 | 10 | 0 | 0 | 6 | 13 | 4 | 0 | 20 | 0 | 33
Nc1cccc(-c2ccc3c(N)n[nH]c3c2)n1 [GSK2192730] | 21 | 3 | 0 | 6 | 19 | 0 | 17 | 7 | 2 | 6 | 34 | 2 | 0 | 0 | 0 | 19 | 0 | 0 | 0 | 33
COc1ccc(Nc2nccc(NCCNC(=O)Nc3cc(C)ccc3C)n2)cc1 [GSK1379899] | 0 | 4 | 9 | 0 | 0 | 0 | 0 | 0 | 0 | 0 | 0 | 0 | 0 | 0 | 27 | 0 | 0 | 0 | 0 | 34
Fc1ccc(-c2nc3n(c2-c2ccncc2)CCS3)cc1 [GI98581] | 22 | 1 | 7 | 18 | 11 | 0 | 88 | 33 | 21 | 6 | 0 | 0 | 0 | 17 | 25 | 0 | 0 | 9 | 0 | 23
Cc1ccc(NC(=O)Nc2ccc(Cl)cc2)cc1-c1ccc(C(=O)Nc2ccncc2)cc1 [GSK1398472] | 0 | 2 | 6 | 15 | 0 | 0 | 20 | 8 | 19 | 8 | 13 | 0 | 11 | 20 | 12 | 0 | 0 | 8 | 0 | 0
CC(C)c1ccc(O)cc1Nc1ccnc2ccc(C(F)(F)F)cc12 [GW482059] | 0 | 0 | 10 | 0 | 7 | 0 | 0 | 0 | 5 | 0 | 4 | 7 | 0 | 0 | 9 | 3 | 0 | 14 | 0 | 35
COc1cccc(NC(=O)Nc2ccc(C)c(-c3ccc(C(=O)Nc4ccncc4)cc3)c2)c1 [GSK1398474] | 0 | 0 | 0 | 7 | 19 | 0 | 22 | 18 | 8 | 0 | 11 | 0 | 0 | 10 | 7 | 13 | 3 | 31 | 0 | 31
CCn1c(-c2ccccc2)nc2cnccc21 [SB-733416] | 0 | 1 | 23 | 28 | 0 | 8 | 0 | 22 | 9 | 9 | 0 | 9 | 5 | 3 | 28 | 0 | 0 | 0 | 0 | 11
CCn1c(-c2c(N)noc2C)nc2cnccc21 [SB-737856] | 0 | 16 | 8 | 15 | 0 | 0 | 22 | 0 | 15 | 0 | 0 | 0 | 0 | 0 | 4 | 0 | 0 | 0 | 0 | 0
